Compound activity deposited in PubChem by National Center for Advancing Translational Sciences (NCATS).
This excerpt belongs to a sample that is enriched for hits.
KDM5B inh – inhibitors of human KDM5B histone demethylase | Q9UGL1 | Potency, µM (top dose mostly 57.7 µM), most hits filed as inhibitors | KDM5B demethylase, FDH-coupled NADH fluorescence (FDH is formaldehyde dehydrogenase) | 2.6% of 220,000 active; active means well fitted inhibition curve with a large enough effect; further: nearly all actives have a fitted effect of over 70% in size
Target sequence (Q9UGL1 whole entry, looked up): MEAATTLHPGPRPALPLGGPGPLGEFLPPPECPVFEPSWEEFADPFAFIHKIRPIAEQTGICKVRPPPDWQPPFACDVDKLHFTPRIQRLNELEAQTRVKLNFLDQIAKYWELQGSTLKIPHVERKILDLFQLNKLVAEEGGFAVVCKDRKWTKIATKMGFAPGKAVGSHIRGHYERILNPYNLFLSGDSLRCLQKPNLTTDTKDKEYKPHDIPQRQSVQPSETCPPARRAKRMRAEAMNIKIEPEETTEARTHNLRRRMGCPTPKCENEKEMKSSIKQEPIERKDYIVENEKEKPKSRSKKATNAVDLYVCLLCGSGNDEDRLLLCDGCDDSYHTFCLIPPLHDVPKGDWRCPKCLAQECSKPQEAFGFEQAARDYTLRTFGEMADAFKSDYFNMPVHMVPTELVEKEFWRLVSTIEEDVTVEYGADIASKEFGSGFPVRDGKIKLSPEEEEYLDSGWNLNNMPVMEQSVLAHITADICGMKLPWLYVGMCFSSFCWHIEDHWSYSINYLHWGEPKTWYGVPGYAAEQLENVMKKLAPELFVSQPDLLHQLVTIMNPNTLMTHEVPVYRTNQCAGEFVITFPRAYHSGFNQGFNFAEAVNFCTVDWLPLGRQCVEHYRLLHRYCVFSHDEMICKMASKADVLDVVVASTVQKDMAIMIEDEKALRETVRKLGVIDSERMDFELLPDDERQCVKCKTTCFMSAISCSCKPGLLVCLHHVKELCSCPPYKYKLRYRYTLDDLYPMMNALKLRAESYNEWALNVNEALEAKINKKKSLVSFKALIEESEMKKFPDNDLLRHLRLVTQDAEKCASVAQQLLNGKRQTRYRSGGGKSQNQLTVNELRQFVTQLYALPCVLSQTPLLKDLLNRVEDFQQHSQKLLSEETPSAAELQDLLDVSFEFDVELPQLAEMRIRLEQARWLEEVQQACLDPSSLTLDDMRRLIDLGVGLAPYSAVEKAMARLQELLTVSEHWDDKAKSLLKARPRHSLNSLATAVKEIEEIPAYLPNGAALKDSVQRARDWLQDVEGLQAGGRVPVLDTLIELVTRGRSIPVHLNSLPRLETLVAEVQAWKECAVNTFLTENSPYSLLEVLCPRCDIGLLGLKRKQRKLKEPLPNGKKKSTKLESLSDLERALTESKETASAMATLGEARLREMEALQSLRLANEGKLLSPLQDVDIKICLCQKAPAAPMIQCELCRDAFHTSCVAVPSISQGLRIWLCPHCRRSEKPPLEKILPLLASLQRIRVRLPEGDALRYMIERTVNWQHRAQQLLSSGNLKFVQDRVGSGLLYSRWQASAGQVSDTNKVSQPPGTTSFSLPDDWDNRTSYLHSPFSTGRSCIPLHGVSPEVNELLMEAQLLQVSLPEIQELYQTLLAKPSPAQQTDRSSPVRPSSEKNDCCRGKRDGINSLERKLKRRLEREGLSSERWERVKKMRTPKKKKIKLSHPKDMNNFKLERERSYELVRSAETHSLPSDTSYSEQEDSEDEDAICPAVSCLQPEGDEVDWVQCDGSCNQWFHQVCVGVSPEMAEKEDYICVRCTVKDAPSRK
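Here, H3K4me3 peptide (12.5 µM in substrate mix) is demethylated by KDM5BΔAP, 200 nM final, after 10 min compound exposure. Formaldehyde product is coupled through FDH (0.25 U/mL in mix) to NADH fluorescence; 30-min ΔRFU feeds dose-response curves.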
Large screens that a line does not name were inactive.

Cc1ncc(CN)c(N)n1	none
c1ccc2c(c1)OCCOCCOCCOc1ccccc1OCCO2	none
CN1CCC2(C1)CN(Cc1ccccc1)c1ccc(C(=O)NCC3CC3)cc12 (stereo not given)	KDM5B inh 35.5µM
Cc1ccc(-c2cc3c(=O)n(CCNC(=O)c4nn(C)c5ccccc45)ccn3n2)c(C)c1	KDM5B inh 28.2µM
Cc1ccc(-n2nnnc2CNC(=O)c2ccccc2)cc1C	none
CCCCCCCCOC(=O)C1C(c2ccccc2)C(C(=O)O)C1c1ccccc1 (stereo not given)	none
CNC(=O)c1cnn2c1CN(C(C)=O)CC2	none
O=C(CNc1ccc(C(F)(F)F)cc1)NCc1ccc(Cl)cc1	none
COc1ccc(C2C3=C(CC(C)(C)CC3=O)Nc3nc(-c4cccc(O)c4)nn32)cc1 (stereo not given)	none
CS(=O)(=O)Oc1ccc2c(=O)c(-c3ccc(Cl)cc3)c(C(F)(F)F)oc2c1	none
COc1ccc(C(=O)NCC2(COc3ccccc3)C[C@@H](O)[C@@H](O)C2)cc1 (stereo not given in full)	none
CCN(CC)c1ccc(NC(=O)c2cnc3ccccc3n2)cc1	none
Cc1ccccc1N1Cc2c(ncnc2N2CCN(Cc3ccccc3)CC2)N(C)CC1=O	none
O=C(Nc1ccc(Oc2ccccc2)cc1)N[C@H]1CO[C@H]2[C@@H]1OC[C@@H]2Nc1nccc(-c2cccs2)n1	none
O=C(NCc1ccc(F)cc1)c1nc(-c2cccc(C(F)(F)F)c2)c2cnccn12	KDM5B inh 28µM
COC1CCCN(c2cc(-c3cccnc3)nc3c(C)noc23)C1 (stereo not given)	none
COCCNC(=O)c1ccc(-c2ccc(N3CCCCC3)nc2)cc1	KDM5B inh 12.6µM
CCN(Cc1ccccc1)C(=O)c1cc(COc2ccccc2)[nH]n1	none
O=C(NCCN1CCCCC1)c1ccc(-c2nnc3ccc(NC(=O)C4CCC4)cn23)cc1	KDM5B inh 22.4µM
CN1C(=O)C2(CCN(Cc3cccc4ccccc34)C2)c2ccccc21 (stereo not given)	none
CC(Sc1ncc(-c2ccc(Br)cc2)n1C)C(=O)NC(N)=O (stereo not given)	none
O=C(Nc1ccc(-c2nnc3n2CCCC3)cc1)c1ccccc1	none
CCCN1CCCCC12Cc1ccccc1CN(C(=O)CCCC(=O)O)C2 (stereo not given)	none
O=C(Nc1cc(F)cc(F)c1)C1CCN(C(=O)c2ncn3c2COC(c2ccc(F)cc2)C3)CC1 (stereo not given)	none
COCCn1cnc2c1c(=O)n(CC(=O)OCCOc1ccccc1)c(=O)n2Cc1ccccc1	none
COc1ccc(CNC(=O)Cc2c(C)c3ccc(OC(C)=O)cc3oc2=O)cc1OC	none
CC(C)c1noc(-c2ccccc2OCC(=O)NCc2ccc(Cl)cc2)n1	none
Cc1cc(C)c(CC(=O)O)c(C)c1	none
CC(C)c1noc(-c2cn(C3CCN(C(=O)c4cccc(F)c4)C3)nn2)n1 (stereo not given)	none
CO[C@H]1C(=O)N(C2CCN(C(=O)c3cc4ccccc4[nH]3)CC2)[C@H]1c1ccncc1	none
Cc1sc(NC(=O)CSc2nc3ccccc3o2)nc1-c1ccccc1	none
COCCN1C(=O)N(Cc2cccc3ccccc23)C(=O)C12CCN(Cc1cn(C)nc1C)CC2	none
COc1cccc([S+](=O)([O-])N2CCC3(CC(C(C)C)=NO3)C2)c1 (stereo not given)	none
C=CCO[C@@H]1C[C@H]2C(=O)Nc3ccc(-c4ccccc4)cc3C(=O)N2C1	none
O=C(NCC1CC1)c1ccc2c(c1)C1(CCN(CC3CC3)C1)CN2Cc1ccccc1 (stereo not given)	KDM5B inh 28.2µM
CCCCCCCNC(=S)Nc1ccccc1F	none
Cc1cn2nc(C(=O)NCc3cccc(Cl)c3)cc2c(=O)[nH]1	none
Cc1ccc(C(=O)N2CCC(Oc3ccc(C(=O)N(C)C)cn3)CC2)s1	none
CN(C)c1ccc([N+](=O)[O-])cc1	none
CC(=O)c1ccc(NC(=O)O[C@@H]2CO[C@H]3[C@@H]2OC[C@@H]3NC(=O)COc2ccccc2)cc1	none
Cc1cc(C)cc(C(=O)NCCn2ccn3nc(-c4ccc(F)cc4)cc3c2=O)c1	none
COc1ccnc(CN2CCC3(CC2)CN(CCOc2ccccc2)C(=O)O3)c1OC	none
COc1ccc(C(=O)NCCn2ccn3nc(-c4ccc(F)cc4)cc3c2=O)cc1OC	none
COc1ccc(/C=C2\Oc3cc(OS(=O)(=O)c4ccc(C)cc4)ccc3C2=O)cc1OC	none
O=C(CCC1CCCC1)Nc1cc(C(F)(F)F)ccc1Cl	none
COc1ccc(-c2nc3sc(CCNC(=O)c4cc(Cl)ccc4OC)c(C)n3n2)cc1	none
CCOc1ccc(C2Cn3nnc(-c4nc(-c5cccc(C)c5)no4)c3CO2)cc1 (stereo not given)	KDM5B inh 20µM
CC(=O)c1c(C)[nH]c(C(=O)C(C)OC(=O)c2ccc(F)c(F)c2)c1C (stereo not given)	none
CCCn1nc(C(=O)Nc2ccc(Cl)cc2)c2ccccc2c1=O	none
COc1cc(S(=O)(=O)Nc2ccc(C(C)=O)cc2)ccc1NC(C)=O	none
CNC(=O)Nc1cccn2nc(-c3ccccc3)nc12	KDM5B inh 25.1µM
